Bioassay records deposited in PubChem BioAssay by several laboratories.
TLR4-MyD88 BLA = TLR4-MyD88 interaction inhibition in cells | O00206+Q99836 | HeLa CL3-4 TLR4/MyD88 BLA complementation, FRET ratio | inhibition, % at 8.4 µM | 0.18% of 200,000 active; in the data active = inhibition above about 25%;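 also: 0% = vehicle and 100% = reference inhibitor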
TLR9-MyD88 block = TLR9-MyD88 interaction inhibition | inhibition, % at 4.98 µM | CHO BLA complementation TLR9-MyD88, CCF4 FRET ratio | AID 504734 | Q9NR96+Q99836 | 0.21% of 340,000 active;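 active = inhibition above the mean over all tested compounds plus 3 SD, cut at about 21% in these data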;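 also: 0% = DMSO only wells and 100% = clavulanate BLA inhibitor control wells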
Target sequence (Q99836 whole entry, looked up): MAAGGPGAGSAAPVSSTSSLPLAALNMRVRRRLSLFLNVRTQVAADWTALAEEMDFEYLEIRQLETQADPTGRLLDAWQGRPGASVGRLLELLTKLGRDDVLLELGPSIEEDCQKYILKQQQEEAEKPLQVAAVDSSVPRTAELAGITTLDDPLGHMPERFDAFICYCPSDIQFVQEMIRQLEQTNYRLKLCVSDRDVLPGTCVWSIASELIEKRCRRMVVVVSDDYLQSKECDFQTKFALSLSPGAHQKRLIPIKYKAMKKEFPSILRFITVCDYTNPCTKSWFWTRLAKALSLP
Target sequence (Q9NR96 whole entry, looked up): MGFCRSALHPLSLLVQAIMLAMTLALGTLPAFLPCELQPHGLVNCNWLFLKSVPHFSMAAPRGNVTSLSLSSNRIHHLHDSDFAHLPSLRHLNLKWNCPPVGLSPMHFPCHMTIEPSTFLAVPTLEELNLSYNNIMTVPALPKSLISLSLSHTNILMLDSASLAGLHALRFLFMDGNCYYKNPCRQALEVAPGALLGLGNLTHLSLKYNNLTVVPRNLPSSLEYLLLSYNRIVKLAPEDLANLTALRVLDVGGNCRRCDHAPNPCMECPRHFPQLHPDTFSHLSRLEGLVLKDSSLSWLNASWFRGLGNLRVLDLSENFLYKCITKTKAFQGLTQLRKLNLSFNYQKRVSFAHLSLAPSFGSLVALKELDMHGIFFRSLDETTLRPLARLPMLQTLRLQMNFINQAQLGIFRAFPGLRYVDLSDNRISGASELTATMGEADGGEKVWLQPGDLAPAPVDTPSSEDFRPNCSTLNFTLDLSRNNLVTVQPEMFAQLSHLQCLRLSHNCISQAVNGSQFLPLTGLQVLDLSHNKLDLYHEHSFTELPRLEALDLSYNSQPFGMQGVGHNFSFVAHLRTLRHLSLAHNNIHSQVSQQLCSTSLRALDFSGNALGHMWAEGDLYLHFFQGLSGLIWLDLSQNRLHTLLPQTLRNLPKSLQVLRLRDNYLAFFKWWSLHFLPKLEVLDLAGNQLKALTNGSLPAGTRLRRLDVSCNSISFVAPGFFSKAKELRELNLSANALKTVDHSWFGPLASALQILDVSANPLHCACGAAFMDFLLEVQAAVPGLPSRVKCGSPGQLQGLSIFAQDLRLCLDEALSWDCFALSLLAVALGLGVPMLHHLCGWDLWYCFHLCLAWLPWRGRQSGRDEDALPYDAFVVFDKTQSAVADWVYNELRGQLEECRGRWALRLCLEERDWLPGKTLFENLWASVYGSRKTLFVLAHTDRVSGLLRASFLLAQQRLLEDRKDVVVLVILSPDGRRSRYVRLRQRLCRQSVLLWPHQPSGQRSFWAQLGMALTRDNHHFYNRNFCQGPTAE
NOD2-RIPK2 inh = NOD2-RIPK2 protein interaction inhibition; 0.38% of 360,000 active; inhibition, % at 4.98 µM; O43353; CHO BLA complementation NOD2-RIPK2, CCF4 ratio; in the data active = inhibition above about 21%;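 also: 0% = vehicle only and 100% = reference blocker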
m5-HT2A agonist = activates the mouse 5-HT2A serotonin receptor | activation, % at 7.6 µM | P35363 | 0.66% of 360,000 active | CHO-K1 mHTR2A beta-arrestin complementation, luminescence; percent of 30 µM serotonin response;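 active = activation above a run cutoff, the mean activation of all tested compounds plus 3 SD, cut at about 14% in these data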;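 also: 0% = plate median of compound wells and 100% = 30 µM serotonin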
Rtt109 HAT inh = blocks Candida albicans Rtt109/Vps75 acetyltransferase activity. Q5AAJ8. purified Rtt109/Vps75, ThioGlo CoA-SH fluorescence, 4 h. 0.16% of 330,000 active. AID 540336. inhibition, % at 34.9 µM;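 active = inhibition of at least 50% in every replicate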
LANA-H2A inh = blocks KSHV LANA binding to histone H2A/H2B; inhibition, % (test concentration not listed); Q9QR71; cell-free LANA-H2A/H2B peptide, fluorescence polarization; AID 2629; 0.6% of 320,000 active; in the data active = inhibition mostly above about 10%, no sharp cut-off; inactive = mostly below about 6.7%
Starred values were filed as active, the others as inactive; ? = inconclusive; / = not tested or not shown; + = active, no number; ! = a repeat was not active. Most compounds without a hit are left out; they make up all but 1.8% or so of the library.

SMILES | TLR4-MyD88 BLA | TLR9-MyD88 block | NOD2-RIPK2 inh | m5-HT2A agonist | Rtt109 HAT inh | LANA-H2A inh
C=CC[C@H](CC(=O)OC(C)(C)C)C(=O)OC[C@@H]1CCCN1C(=O)[C@@H](CC=C)CC(=O)NCCO | / | -4 | -7 | -8 | -12 | 1
O=C(Nc1cccnc1)c1cc(-c2cccs2)on1 | 3 | 12 | 3 | 2 | -4 | 92*
O=C(CCN1CCN(Cc2ccccc2)CC1)NNC(=O)Nc1cccc([N+](=O)[O-])c1 | / | -24 | -3 | -4 | 0 | 16*
CCc1cccc2c(C(=O)CN3C(=O)N(C)C4(CCCCC4)C3=O)c[nH]c12 | / | 9 | 2 | -9 | 21 | -1
CCC(C)NC(=O)c1ccccc1NC(=O)Nc1ccccc1 (stereo unspecified) | -5 | 0 | 3 | -1 | -4 | 16*
COc1cc(/C=N/NC(=O)C(NC(=O)c2ccccc2)c2n[nH]c(=O)c3ccccc23)ccc1OCC(N)=O (stereo unspecified) | / | 10 | -8 | -6 | 18 | 22*
COc1ccc(OC)c(S(=O)(=O)NC(=O)C2(C)CCN2C(=O)CC2CCCC2)c1 (stereo unspecified) | / | / | 3 | 7 | / | /
CCCS(=O)(=O)NC(=O)C1(C)CCCN(C(=O)c2ccccc2F)C1 (stereo unspecified) | / | / | 3 | 3 | / | /
O=C(O)c1ccccc1-c1ccccc1C(=O)NCc1cccc(C(F)(F)F)c1 | 10 | 3 | 0 | 0 | 5 | 18*
O=C1c2ccccc2C(c2nnnn2Cc2ccccc2)N1Cc1ccc2c(c1)OCO2 (stereo unspecified) | / | / | -9 | 1 | / | /
COc1cc(OC)cc(C(=O)Nc2nnc(SCC(=O)NCc3ccco3)s2)c1 | / | -6 | -9 | -4 | 4 | 39*
CC(C)(C)C(=O)Nc1ccnn1C1CCN(C(=O)c2ccc(Cl)cc2F)CC1 | / | -6 | -5 | 7 | 0 | 26*
COc1ccccc1C(=O)NC(C)c1ccc(-n2ccnc2)cc1 (stereo unspecified) | / | 1 | 6 | -3 | 1 | 4
N#Cc1ccccc1NC(=O)CSc1nnc(-c2ccncc2)o1 | -12 | -5 | 5 | -1 | 5 | 13*
COc1ccc(NC(=O)CSc2nc3nc(C)cc(C)n3n2)cc1 | / | 3 | -15 | -1 | -12 | 5
O=c1cc(CSc2ccccc2)[nH]c(=S)[nH]1 | 7 | -8 | -2 | 2 | 5 | -1
COc1cc(OC)cc(C(=O)N[C@H](C(=O)Nc2ccc3c(c2)OCO3)C(C)C)c1 | -7 | -7 | 0 | 2 | -1 | 2
CC(C)CC(NC(=O)C(NC(=O)OC(C)(C)C)C(C)C)C(=O)NC(CCC(=O)OCc1ccccc1)C(N)=O (stereo unspecified) | 4 | 4 | -5 | 6 | 6 | 21*!
Cc1ccc(S(=O)(=O)N/N=C\C=C\c2ccccc2)cc1 | -6 | -6 | -7 | -3 | 51* | -1
C#CCOCCOCCOCCNc1nc(N2CCN(C(=O)CCCCCCCCCCNC(=O)[C@H](CCCCN)n3cc(C)nn3)CC2)nc(N2CCN(C(=O)CCCCCCCCCCNC(=O)[C@@H]([C@H](C)CC)n3cc(CCCCCN)nn3)CC2)n1 | / | 23* | 50* | -1 | ? | -61
Cc1c(CN2CCC(CO)(Cc3cccc(C(F)(F)F)c3)CC2)c2ccccc2n1C | -17 | -8 | -4 | -8 | 2 | 0
O=C(Nc1c2c(nn1-c1ccccc1)CS(=O)(=O)C2)C1CC1 | / | 4 | -7 | -4 | / | /
CC(=O)c1cnc(-c2ccccn2)s1 | 7 | 4 | -3 | 4 | -5 | 18*
COc1cc(/C=N/Nc2nc3ccccc3s2)ccc1OC(=O)c1ccccc1F | -14 | 2 | -13 | 1 | 10 | 6
O=C1C(Sc2ccccc2)=C[C@@]2(O)CC[C@@H](O)[C@]1(Sc1ccccc1)[C@H]2O | / | / | -1 | -1 | / | /
SMILES | TLR4-MyD88 BLA | TLR9-MyD88 block | NOD2-RIPK2 inh | m5-HT2A agonist | Rtt109 HAT inh | LANA-H2A inh
CCCn1c(=O)c(C(=O)Nc2ccccc2N)c(O)c2ccccc21 | / | -2 | -2 | -2 | / | /
O=C(CN1C(=O)CSc2ccc(S(=O)(=O)N3CCOCC3)cc21)NCCc1ccccc1 | / | 2 | -2 | -1 | / | /
COc1ccccc1C(=O)C1Nc2ccccc2-c2nnc(SC)nc2O1 (stereo unspecified) | -1 | -6 | 7 | 2 | 16 | 21*
Cc1ccc(S(=O)(=O)/N=c2\ccc(Cl)cn2C(F)F)cc1 | -10 | -1 | 5 | -1 | 9 | 17*
COc1ccc(C(=O)C2CCN(CC(=O)Nc3ccc(OC)cc3OC)CC2)cc1 | / | -11 | 6 | 5 | -1 | 19*
CCCCN(C(=O)C(C)N1C(=O)c2ccccc2C1=O)c1c(N)n(CC(C)C)c(=O)[nH]c1=O (stereo unspecified) | / | -4 | 5 | 8 | -22 | 14*
CCCCN(C)CCNC(=O)CN1C(=O)CSc2ccc(S(=O)(=O)N3CCCC3)cc21 | / | 0 | -15 | 4 | 18 | 19*
O=C(N[C@H]1c2ccccc2C[C@H]1O)[C@H]1O[C@@H](n2ccc(=O)[nH]c2=O)[C@H](O)[C@@H]1O | / | / | 2 | -4 | / | /
COc1ccccc1-c1cc(C(=O)NCCN2CCOCC2)no1 | 9 | 0 | 1 | -2 | -2 | 16*
O=C(c1ccc(S(=O)(=O)Nc2ccccc2)cc1)N1CCC1 | / | -7 | -6 | 2 | -3 | 8
c1ccc(CN(CC2=NCCN2)c2ccccc2)cc1 | 9 | 21 | -1 | -6 | 8 | 6
Cc1ccc(C)c(S(=O)(=O)/N=C2\C=C(NS(=O)(=O)c3ccccc3)C(=O)c3ccccc32)c1 | / | -9 | 0 | -6 | 8 | 31*
Cc1ccc(C(=O)CSc2nnc(C3CC3)n2C2CC2)s1 | / | -4 | -3 | 3 | -4 | 11
CCn1c(/C=C/c2ccccc2)nc2ccccc21 | 6 | 7 | -5 | -3 | -9 | 0
Cc1ccc(-c2cc3nc(NCCc4ccncc4)n(C)c(=O)c3s2)cc1 | / | / | 2 | 1 | / | /
CCCCN(C)C(=O)c1nc2ccccn2c1CN1CCC[C@H]1CO | / | 7 | -7 | 7 | -9 | -1
O=C(NCC1COc2ccccc2O1)c1cccc(S(=O)(=O)N2CCOCC2)c1 (stereo unspecified) | / | 3 | -4 | 0 | 5 | 26*
CCn1c(SCC(=O)Nc2cc(OC)c(OC)c(OC)c2)nnc1-c1cccs1 | 6 | -9 | -11 | 10 | 63* | -3
CN1[C@@H]2CCC[C@H]1CC(NC(=O)c1nn(C)c3ccccc13)C2 (stereo partly specified) | / | 3 | -1 | 7 | 11 | -2
CN(C)CCCNC(=S)N(CCCN(C)C)Cc1cc2cc3c(cc2[nH]c1=O)OCO3 | / | 0 | 8 | 2 | -6 | 20*
S=c1[nH]nc(-c2ccc(Cl)cc2Cl)n1-c1ccc(Cl)cc1 | / | 6 | -14 | -2 | 5 | 45*
C[C@@H]1CN([C@@H](C)CO)C(=O)Cc2cc(NS(=O)(=O)c3ccccc3)ccc2O[C@H]1CN(C)Cc1ccncc1 | / | 0 | -2 | 0 | -1 | -3
COC(=O)[C@]12CCCCC=C1N(CCc1ccc(OC)c(OC)c1)C(=O)[C@H](CC(=O)NCc1ccccc1)C2 | / | / | -2 | -3 | / | /
O=[N+]([O-])c1cc2c(cc1C=Nc1ccccc1)OCO2 | -8 | 1 | -4 | 15* | 4 | -3
